Data taken from PubChem BioAssay (NCATS).
Results filed as inconclusive are left out. The source made the active and inactive calls. Calls come from the whole dose curve; as a rule, active = well fitted inhibition curve with a large enough effect; inconclusive = small, poorly fitted or top-dose-only effect; inactive = flat fitted curve, though single readings scatter.

Key:
Test in all cases: Cytotoxic Profiling of Annotated Libraries Using Quantitative High-Throughput Screening (AID 1296008); note: nearly all actives have a fitted effect of over 60% in size
Conditions in all cases: Five cell lines viability, CellTiter-Glo ATP luminescence, 48-72 h; max response: stronger effect = lower value
CRL-7250 = system: CRL-7250
Summary of the method: (§1)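 Compounds were pin-transferred onto cells and incubated 48 or 72 hr at 37 degree Celsius, 95% humidity. CellTiter-Glo was added, plates sat 10 min at room temperature, then ATP-coupled luminescence was imaged as the viability read-out.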

HEK293 = system: HEK293
Summary of the method: as §1

HaCat = system: HaCat
Summary of the method: as §1

KB-3-1 = system: KB-3-1
Summary of the method: as §1

NIH3T3 = system: NIH3T3
Summary of the method: as §1

Measured: max response
% is set by controls: 0 for no effect and ±100 for the full control effect.

NC(=O)COCCN1CCN(C(c2ccccc2)c2ccc(Cl)cc2)CC1 (stereo not drawn)
inactive: CRL-7250 0.918% | HEK293 1.14% | HaCat -16.4% | KB-3-1 -17.1% | NIH3T3

CN1C(=O)c2ccccc2C1=O
inactive: CRL-7250 3.83% | HEK293 -4.39% | HaCat -13.2% | KB-3-1 -21% | NIH3T3 -7.13%

CCc1cc(S(=O)(=O)O)c2cc(C(C)C)cccc1-2
inactive: CRL-7250 4.56% | HEK293 -0.992% | HaCat 0.42% | KB-3-1 7.96% | NIH3T3 1.41%

CC(=O)OCC(=O)[C@@]1(O)CCC2C3CCC4=CC(=O)CC[C@]4(C)C3[C@@H](O)C[C@@]21C (stereo partly drawn)
inactive: CRL-7250 | HEK293 2.9% | HaCat 3.13% | KB-3-1 0.5% | NIH3T3 0.645%

N[C@@H](Cc1cc(I)c(O)c(I)c1)C(=O)O
inactive: CRL-7250 1.61% | HEK293 -5.41% | HaCat 4.36% | KB-3-1 -0.833% | NIH3T3 -12.4%

CN(CC1(C)CCCO1)S(=O)(=O)c1ccc(Cl)c(S(N)(=O)=O)c1 (stereo not drawn)
inactive: CRL-7250 1.85% | HEK293 -6.48% | HaCat -20.1%

O=C(O)c1ccccc1S
inactive: CRL-7250 -0.928% | HEK293 0.0683% | HaCat 1.95% | KB-3-1 -5.69% | NIH3T3 1.26%

CCOC(=O)OCC/C(SC(=O)OCC)=C(\C)N(C=O)Cc1cnc(C)nc1N
inactive: CRL-7250 -3.12% | HEK293 -0.945% | HaCat -10.8% | KB-3-1 -13.2% | NIH3T3
